Active and inactive are the calls of the source. No rule for the calls is given here.

Pantothenate synthetase (Mycobacterium tuberculosis (strain ATCC 25618 / H37Rv)), sequence (P9WIL5 whole entry, looked up): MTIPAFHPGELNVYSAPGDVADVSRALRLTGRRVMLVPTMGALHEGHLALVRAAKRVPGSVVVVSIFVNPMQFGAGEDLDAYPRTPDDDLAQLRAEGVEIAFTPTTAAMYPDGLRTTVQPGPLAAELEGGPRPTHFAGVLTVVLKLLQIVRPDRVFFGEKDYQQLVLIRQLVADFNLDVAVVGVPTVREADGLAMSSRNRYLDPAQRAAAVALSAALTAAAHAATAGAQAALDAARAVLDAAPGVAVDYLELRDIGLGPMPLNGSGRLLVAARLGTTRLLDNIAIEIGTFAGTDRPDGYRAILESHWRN

The experiment addresses Pantothenate synthetase (Mycobacterium tuberculosis (strain ATCC 25618 / H37Rv)) (UniProt P9WIL5). Nature of the experiment: Recombinant Mtb pantothenate synthetase (PanC) inhibitors, coupled enzyme, confirmatory (AID 375).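 Also: 0% = full reaction with vehicle and 100% = no enzyme background.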 Conditions: coupled enzyme assay; at 10 µM, active compounds read high.
For the compound `COc1ccc(OC(C)C(=O)N2CCN(c3ccccn3)CC2)cc1` (stereo not drawn), the inhibition (in general, the relative decrease from the control value, in per cent) is 7% (inactive).

For `Cc1nn(Cc2ccccc2)c(C)c1NC(=O)CCC(=O)O`, the inhibition is 2% (inactive).

On to `Cc1cc2c(=O)n(Cc3ccco3)c(SCC(=O)NCc3ccco3)nc2s1`, for which the inhibition is 3% (inactive).

Consider `CCSc1nc2c(c(=O)n1CC)SC(C)C2` (stereo not drawn), for which the inhibition is 0% (inactive).

In the case of `O=c1[nH]c2ccccc2n1CCCN1CCN(C(c2ccccc2)c2ccccc2)CC1`, the inhibition is 1% (inactive).

As for `COc1cccc(C(=O)OCn2nnc3ccccc3c2=O)c1`, the inhibition is 0% (inactive).

For `c1cnn(-c2cc(N3CCOCC3)ncn2)c1`, the inhibition is 0% (inactive).

For `Cc1csc(NC(=O)c2ccco2)n1`, the inhibition is 0% (inactive).

Consider `CN1CCCC(OC(=O)c2ccc3c(c2)OCCO3)C1` (stereo not drawn), for which the inhibition was 0% (inactive).

Turning to `Cc1cnc(C(=O)OCC(=O)Nc2ccc(Oc3ccccc3)cc2)cn1`, the inhibition is 0% (inactive).

On to `O=C(CS(=O)(=O)c1cn(Cc2ccc(Cl)cc2)c2ccccc12)N1CCCC1`, for which the inhibition was 6% (inactive).

With `O=c1[nH]c(SCc2ccccc2Cl)nc2c1CCCC2`, the inhibition is 0% (inactive).

Consider `COC(=O)c1ccc2c(c1)C(=O)N(C1CCCCC1)C2=O`, for which the inhibition is 9% (inactive).

Take `O=C(Nc1ccccc1-c1nc2ccccc2o1)c1ccc2c(c1)OCCO2`: the inhibition is 5% (inactive).

For the compound `Cc1c(NC(=O)C2(c3ccccc3)CCOCC2)c(=O)n(-c2ccccc2)n1C`, the inhibition is 3% (inactive).

As for `CC(C)(C)c1ccc(OCC(=O)O)cc1`, the inhibition was 1% (inactive).

As for `O=S(=O)(NCc1cn2ccccc2n1)c1cc(F)ccc1F`, the inhibition was 2% (inactive).

In the case of `CC(C)OC(=O)CSc1nnnn1-c1ccc2c(c1)OCCO2`, the inhibition is 2% (inactive).

Values taken from PubChem BioAssay.
